Bioassay records: PubChem, National Center for Advancing Translational Sciences (NCATS)
Hits are enriched below; roughly 21% of the tested compounds scored in any of these assays.
Pf growth 96h – P. falciparum growth inhibition at 96 hours. P. falciparum luciferase reporter growth, 96 h. 320,000 compounds, 6.9% hits. Potency, µM (doses to about 28.7 µM), without a hit: top-dose activity change, negative = inhibition, usual class: inhibitors; further: potency means the concentration at half of the fitted maximal effect; on the % scale 0 is the no-effect control and ±100 the full control effect
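Two parasite generations (96 h, 37 C, 5% CO2) of compound exposure in infected erythrocytes (0.05% parasitemia, 2% hematocrit). Luciferase-reporter P. falciparum; decreased luminescence indicates inhibited growth, aimed at apicoplast-acting delayed death.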
NS1 function inh – inhibitors of influenza NS1 protein function. Potency, µM (highest dose often 46.1 µM), without a hit: at the top dose activity, positive = more growth. 270,000 compounds, 0.4% hits. AID 2326; calls by dose curve; further: potency means the concentration at half of the fitted maximal effect; actives are rising curves; nearly all actives have a fitted effect of over 50% in size
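Growth recovery, yeast-based: influenza A NS1 expressed in S. cerevisiae causes slow growth, and suppressors are detected by OD600. The parent strain without NS1 is used as positive control.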
SARS PLP yeast – inhibitors of SARS-CoV papain-like protease in yeast; Potency, µM (titrated, usually from 32.9 µM), for inactives: at the highest dose activity, positive = growth rescue, hits mostly activators; 330,000 compounds, 0.19% hits; S. cerevisiae expressing SARS-CoV PLpro, growth rescue; calls by dose curve; further: potency means the concentration at half of the fitted maximal effect; 0% is about no effect; nearly all actives have a fitted effect of over 55% in size
Shiga toxin inh – Shiga toxin inhibition. inhibition, % at 38.7 µM. Vero cells, Shiga toxin protein synthesis inhibition reporter. AID 2315. 290,000 compounds, 9.2% hits; in the data active means inhibition mostly above about 28%, no sharp cut-off; inactive means mostly below about 43%; further: 0% is about no effect
Pf growth 48h – inhibits P. falciparum growth in the first generation, 48 h; Potency, µM (top dose mostly 28.7 µM), without a hit: at the top dose activity change, negative = inhibition, usual class: inhibitors; P. falciparum luciferase growth in erythrocytes, 48 h; 310,000 compounds, 5.9% hits; further: potency means the concentration at half of the fitted maximal effect; on the % scale 0 is the no-effect control and ±100 the full control effect
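Firefly luciferase activity from engineered P. falciparum reports growth; inhibitors lower the luminescent signal. Cultures contained 2% hematocrit erythrocytes at 0.1% final parasitemia.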
Cycloheximide cs – counter-screen for Shiga toxin inhibitors: cycloheximide protein synthesis inhibition; cell reporter, cycloheximide protein synthesis inhibition counterscreen; max response, %; 300,000 compounds, 12% hits; in the data active means max response mostly above about 13%, no sharp cut-off; inactive means mostly below about 14%; further: read at 38.3 µM for the half of the compounds with a filed dose; 0% is about no effect
An asterisk follows results filed as active; ? = inconclusive; . = no result given; [ ] = remark or other dose. Unless noted, the call rests on the fitted dose curve; in most records, active means well fitted inhibition curve with a large enough effect; inconclusive means small, poorly fitted or top-dose-only effect, or another doubt; inactive means no such curve, though single readings can be large or run the other way.

SMILES	Pf growth 96h	NS1 function inh	SARS PLP yeast	Shiga toxin inh	Pf growth 48h	Cycloheximide cs
O=C(Nc1ccon1)c1cc2c(s1)CCCCCC2	.	-42.0%	-15.0%	64.1*	3.7µM*	29.8*
Cc1ccc(-c2cc(-c3ccccc3Cl)[nH]n2)c(O)c1	69.5%	-87.7%	-10.2%	128.1*	?	50.7*
Cc1cc(NC(=O)c2ccc(Br)c([N+](=O)[O-])c2)no1	45.7%	.	0.1%	27.8	15.3%	19.6
Cc1cc(C)n(-c2ccc(C(=O)N3CCN(S(=O)(=O)c4ccc(Cl)cc4)CC3)cc2)n1	2.62µM*	.	-1.1%	.	10.4µM*	.
COc1ccc(O)c(-c2cc(-c3cccs3)[nH]n2)c1	?	-92.0%	-11.6%	155.1*	?	43.2*
CCN(c1ccc(OC)cc1)S(=O)(=O)c1ccc2c(c1)NC(=O)CS2	9.1%	10.1%	?	27.2	18.7%	34.4*
Cc1cccc(OCC(=O)N(C)CCc2ccccn2)c1	61.5%	-5.3%	-1.5%	24.2	7.2%	8.4
COc1ccc(C2CC2/C(=N/O)c2ccccc2)cc1 (stereo not drawn)	130.3%	.	-4.2%	44.9	51.8%	31.2*
CCCN(CC(=O)Nc1ccccc1Br)CC(=O)Nc1ccc(F)c(F)c1F	-20.2%	-20.3%	-40.4%	3.9	?	6.6
N/C(=N\OC(=O)CCCOc1ccccc1)c1ccc(Br)cc1	?	-18.1%	2.5%	-10.5	8.2%	1.2
O=C(CSc1nnc(CNC(=O)c2ccccc2F)o1)Nc1cccc(C(F)(F)F)c1	46.8%	-7.2%	3.6%	-18.6	22.6%	4.2
COc1ccc(NC(=O)CSc2nnc(-c3cccnc3)s2)cc1	6.57µM*	4.0%	-9.3%	9.6	10.9%	-3.2
CCCN1C(=O)/C(=C/c2c(NCCCOCC)nc3c(C)cccn3c2=O)SC1=S	0.0%	2.5%	1.2%	3.7	?	9.9
CC(=O)c1ccc(S(=O)(=O)N2CCN(C(=O)c3ccc(-n4nc(C)c(Cl)c4C)cc3)CC2)cc1	13.1µM*	.	4.2%	.	?	.
CC(C)C(=O)Nc1c(C(=O)N2CCN(c3ncccn3)CC2)oc2ccccc12	11.1%	-7.0%	7.5%	32.4	?	2.9
C[C@]12c3[nH]c4cc(-c5ccco5)ccc4c3CCN1C(=O)[C@@H](CC(=O)NCCC1=CCCCC1)C[C@@H]2C(=O)N1CCOCC1	.	.	2.1%	.	.	.
CCc1ccc(/C(C)=N/NC(=O)c2c[nH]c3ccccc23)s1	17.7%	7.1%	-6.4%	19.2	?	17.9*
CCc1ccc(C2CC(c3ccco3)=NN2S(C)(=O)=O)cc1 (stereo not drawn)	24.7%	6.0%	-5.4%	82.8*	3.1%	45.4*
CCc1ccc(CN2CCC(n3nccc3NC(=O)c3ccccc3)CC2)o1	10.3%	-4.4%	-10.7%	-5.1	-18.1%	6.6
OCCNc1cnc2ccccc2n1	39.6%	.	-0.1%	51.0*	50.7%	19.3*
CCS(=O)(=O)NCCc1csc(-c2ccccc2)n1	-0.1%	0.8%	-1.0%	70.5*	66.7%	57.0*
OC(c1ccccc1)c1nccc2ccccc12 (stereo not drawn)	-0.1%	.	1.2%	16.4	-8.8%	0.8
c1ccc(OCc2nn3c(-c4cccnc4)nnc3s2)cc1	11.7µM*	-8.5%	-2.3%	35.1	?	0.1
CC(C)c1ccc(/C=C2\NC(=S)N(Cc3cccnc3)C2=O)cc1	?	-5.4%	-0.7%	-4.6	?	-3.1
COc1ccccc1NC(=S)N(CCN1CCCCCC1)Cc1cccs1	49.5%	.	0.2%	-2.8	20.4%	-3.3
SMILES	Pf growth 96h	NS1 function inh	SARS PLP yeast	Shiga toxin inh	Pf growth 48h	Cycloheximide cs
Clc1ccc(SCc2cc(-c3ccc(Cl)cc3)on2)cc1	37.6%	3.5%	4.4%	-20.9	-1.6%	-2.3
Cc1ccc(-c2nc(C=Nc3cccc(C)c3)c(O)o2)cc1	-17.9%	.	3.6%	66.6	35.3%	14.0
Nc1ccn([C@H]2O[C@@H](COP(=O)(O)O)[C@@H](O)[C@H]2O)c(=O)n1	.	-1.8%	.	.	.	.
Cc1cccc(C)c1NC(=O)COc1ccc2c(C)c(Cc3ccccc3)c(=O)oc2c1C	19.9%	-2.8%	-12.0%	-9.0	-27.2%	-2.4
O=[N+]([O-])c1ccc(CSc2ccccn2)cc1	24.8%	2.0%	1.4%	48.5	.	38.9*
CCOc1ccc2ccccc2c1CNCCc1ccc(S(N)(=O)=O)cc1	?	2.5%	4.8%	24.1	11.7µM*	-1.7
O=C(Nc1nc2c(s1)CCCC2)c1cccnc1	9.4%	0.4%	-1.3%	70.4*	70.3%	52.4*
CN(C)c1ccc(/C=N/OC(=O)Nc2ccccc2Cl)cc1	20.0%	.	-3.0%	95.1*	64.8%	21.5*
COc1ccccc1C1=NOC(C)(c2sc(-c3ccc(Cl)cc3)nc2C)C1 (stereo not drawn)	89.1%	0.3%	0.4%	31.1*	40.4%	20.4*
O=C(Nc1ccc(Cl)cc1)Nc1nnc(CSCc2ccc(Cl)cc2)s1	8.28µM*	-1.1%	4.2%	-7.3	4.15µM*	-6.3
O=C(CCNc1ccc(Cc2ccncc2)cc1)c1ccc([N+](=O)[O-])cc1	?	-48.6%	-5.4%	-5.7	-2.0%	6.5
Cc1ccccc1NC(=S)NCCSc1ccc(Cl)cc1	50.9%	.	-3.6%	10.2	-25.7%	6.8
CCNC(=O)NC(=O)CN(C)c1ccccc1	51.9%	.	2.4%	2.1	13.4%	0.9
Nc1ccccc1-c1nnc(-c2ccccc2N)n1N	88.4%	0.9%	-1.4%	57.4*	92.6%	37.8*
Cc1cc2c(c(SCC(=O)Nc3ccc(C)c(C)c3)n1)C(=O)OC2	-22.8%	.	-2.7%	2.1	69.0%	1.8
O=C(Oc1cccc(NC(=O)c2ccco2)c1)c1cccc(S(=O)(=O)N2CCCC2)c1	3.3%	10.1%	-1.5%	24.9	31.8%	18.0*
Clc1ccc2c(NCCNc3ccnc4cc(Cl)ccc34)ccnc2c1	.	-5.9%	.	.	.	.
COc1ccc(N2CCN(C(=O)[C@H](Cc3c[nH]c4ccccc34)NC(C)=O)CC2)cc1	43.1%[5.75 µM]	1.7%	0.8%	20.3	-0.5%	4.0
CC(Oc1ccc(-n2cnnn2)cc1)C(=O)O (stereo not drawn)	19.4%	.	-0.1%	12.1	4.0%	-0.8
CCC(O)(C(=O)Nc1ccccc1C(F)(F)F)c1ccccc1OC (stereo not drawn)	-32.7%	.	-0.5%	.	?	.
OCCNc1nc2ccccc2nc1NCCO	26.9%	-1.0%	0.3%	29.1	49.3%	1.1
Cc1ccc(-c2nc3cc(N)ccc3o2)cc1	.	?	-4.8%	68.0*	123.7%	24.7*
Cc1ccc2c(N)c(C(=O)N(c3ccccc3)c3ccccc3)sc2n1	?	9.6%	-7.0%	-13.0	9.28µM*	13.2
O=C(CSc1nnc2ccccn12)c1ccc2c(c1)OCCO2	44.0%	-3.2%	1.9%	37.2*	143.0%	24.6*
COCC1CCCCN1C(=O)c1ccc(OC2CCN(Cc3ccccn3)CC2)cc1 (stereo not drawn)	?	-5.4%	?	11.3	35.8%	6.3
